Assays:
Assay in all cases: PBM binding z-score (relative to random genomic background probes); higher = stronger binding; sequences stand for … in GC…GCGATTGACAGCGTAGAATGAAGG
[1] = test system: RARb homodimer (NR concentration 270 nM)
Procedure, shortened: (§1)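 Binding z-scores were set against random background probes. The data came from custom Agilent 4×180K protein-binding microarrays carrying double-stranded probes with 34-nt variable regions, incubated 1 h with ligand-free nuclear receptor dimers. Partner-specific antibodies detected binding, and scanned fluorescence was regression-normalized.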

[2] = test system: RARg:RXRa (NR concentration 270 nM, RXRa partner concentration 90 nM)
Procedure, shortened: as §1

[3] = test system: RARg homodimer (NR concentration 270 nM)
Procedure, shortened: as §1

[4] = test system: RXRa DBDmut IVT, anti-RXR (DBD mutation: RXRa K156A/R161A, NR concentration 90 nM)
Procedure, shortened: as §1

[5] = test system: RXRa homodimer (NR concentration 180 nM)
Procedure, shortened: as §1

[6] = test system: THRa:RXRa (NR concentration 90 nM, RXRa partner concentration 90 nM)
Procedure, shortened: as §1

[7] = test system: THRa homodimer (NR concentration 90 nM)
Procedure, shortened: as §1

[8] = test system: VDR homodimer (NR concentration 270 nM)
Procedure, shortened: as §1

Sequence | PBM binding z-score [1] | PBM binding z-score [2] | PBM binding z-score [3] | PBM binding z-score [4] | PBM binding z-score [5] | PBM binding z-score [6] | PBM binding z-score [7] | PBM binding z-score [8]
TCTAGTTGGTCAAAGGTCACACATTCGAAATGCG | 5.15 | 6.77 | 5.76 | 1.62 | 7.57 | 4 | 2.07 | 2.42
CCTACAGGGTCAGCTAGGCCAGAGTAGGGACGGC | 3.06 | 4.32 | 4.38 | 1.01 | 4.59 | 3.02 | 0.663 | 0.899
AGAATGAGTTTATTAAGATCAGGGAATTGCGGTC | 0.079 | -0.0299 | 0.321 | 3.88 | 0.093 | 0.265 | 0.231 | 3.05
CCGAGTGGGGCAAAGGTTACCATACTCAGTACGA | 2.45 | 3.55 | 1.75 | 0.25 | 3.67 | 1.86 | -0.359 | 0.16
CTACCAAGGTGAACAAGTTCGTTGATTACTATTC | 1.3 | 0.877 | 1.02 | 2.17 | 0.747 | 1.9 | 0.959 | 3.6
TCTAGTTGGGCAAAGGTCACACACTCGAAATGCG | 5.01 | 6.49 | 5.87 | 1.44 | 7.41 | 3.99 | 1.54 | 2.26
CGTCAAAGTTCAAGGTAACGTGACAGAAAGCAGC | 3.72 | 5.21 | 5.97 | 4.54 | 4.26 | 2.99 | 1.08 | 3.04

— the supplement of paper PMC6555819
